Reference: PubChem BioAssay
Values without a mark were called inactive. Activity calls are given as the source filed them.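 How the source made its calls, unless noted: active means mean inhibition over 43.08%, the solvent-only control mean plus 3 SD; inactive means the rest.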

Experiments:
[1] = molecular target: Nuclear receptor coactivator 3 (Homo sapiens) (UniProt Q9Y6Q9); assay: NCOA3 GAL4-fusion reporter inhibition – cell-based, luminescence, quadruplicate, confirmation (AID 588792); settings: HEK293 GAL4-SRC3 luciferase reporter, at 3.6 µM, stronger effect = higher value;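 further: 0% = DMSO treated cells and 100% = gossypol at 36 µM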
[2] = test system: transactivating tegument protein VP16 (Human herpesvirus 1), Gal4-VP16 luciferase reporter; assay: repression of VP16-driven luciferase reporter – cell-based, luminescence, high throughput, counter-screen for SRC3 inhibitor project (AID 588794; in the data active means inhibition above about 30%); settings: mammalian cells, at 3.6 µM, stronger effect = higher value

Nuclear receptor coactivator 3 (Homo sapiens), sequence (Q9Y6Q9 whole entry, looked up, the tested form may be a part): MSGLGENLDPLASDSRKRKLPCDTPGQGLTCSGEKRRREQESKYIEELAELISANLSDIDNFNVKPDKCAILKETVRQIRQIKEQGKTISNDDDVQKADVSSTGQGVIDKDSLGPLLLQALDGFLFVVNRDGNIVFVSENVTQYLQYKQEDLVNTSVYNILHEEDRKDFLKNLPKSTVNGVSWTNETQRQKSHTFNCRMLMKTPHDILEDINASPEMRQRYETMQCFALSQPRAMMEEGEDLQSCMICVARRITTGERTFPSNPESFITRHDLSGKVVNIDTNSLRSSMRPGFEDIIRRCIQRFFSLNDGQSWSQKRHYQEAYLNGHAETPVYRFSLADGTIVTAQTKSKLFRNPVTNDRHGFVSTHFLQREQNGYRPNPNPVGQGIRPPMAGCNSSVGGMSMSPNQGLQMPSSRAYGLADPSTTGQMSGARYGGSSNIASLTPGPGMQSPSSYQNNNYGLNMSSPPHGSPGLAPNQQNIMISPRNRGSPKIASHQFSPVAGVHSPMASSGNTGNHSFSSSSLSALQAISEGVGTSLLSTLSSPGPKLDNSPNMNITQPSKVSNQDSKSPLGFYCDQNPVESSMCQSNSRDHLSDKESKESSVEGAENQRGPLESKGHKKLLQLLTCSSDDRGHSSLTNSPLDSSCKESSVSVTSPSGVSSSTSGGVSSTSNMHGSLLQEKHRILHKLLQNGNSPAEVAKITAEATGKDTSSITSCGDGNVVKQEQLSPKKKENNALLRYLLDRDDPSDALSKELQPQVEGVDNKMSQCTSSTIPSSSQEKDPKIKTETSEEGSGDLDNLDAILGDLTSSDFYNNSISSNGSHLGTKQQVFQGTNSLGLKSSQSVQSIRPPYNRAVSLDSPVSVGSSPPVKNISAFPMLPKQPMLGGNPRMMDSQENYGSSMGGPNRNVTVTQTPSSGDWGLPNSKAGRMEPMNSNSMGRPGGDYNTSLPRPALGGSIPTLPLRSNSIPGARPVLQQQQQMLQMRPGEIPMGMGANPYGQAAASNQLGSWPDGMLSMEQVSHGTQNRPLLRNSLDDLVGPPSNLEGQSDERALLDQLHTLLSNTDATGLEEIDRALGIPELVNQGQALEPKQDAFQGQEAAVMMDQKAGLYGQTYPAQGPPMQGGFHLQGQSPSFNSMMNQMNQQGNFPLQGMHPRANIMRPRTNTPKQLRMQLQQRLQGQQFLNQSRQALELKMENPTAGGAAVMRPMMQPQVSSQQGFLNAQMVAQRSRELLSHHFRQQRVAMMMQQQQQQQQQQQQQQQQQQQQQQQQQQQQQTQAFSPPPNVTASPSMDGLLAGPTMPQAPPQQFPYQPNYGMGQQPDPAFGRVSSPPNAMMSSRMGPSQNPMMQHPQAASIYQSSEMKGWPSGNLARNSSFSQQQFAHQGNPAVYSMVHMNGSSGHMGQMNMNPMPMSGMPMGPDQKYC

SMILES: O=C1OCCC1Sc1nnc(-c2ccc(Cl)cc2Cl)o1 (stereo unspecified)
- inhibition [1]: 0.88%
- inhibition [2]: 1.16%

SMILES: CC(C)C(C)NC(=O)CSc1ccc(S(=O)(=O)N2CCOCC2)cn1 (stereo unspecified)
- inhibition [1]: -6.95%
- inhibition [2]: 8.39%

SMILES: CC1=C/C(=N\OS(=O)(=O)c2ccccc2)C(C)=CC1=O
- inhibition [1]: 19.7%
- inhibition [2]: 9.07%

SMILES: Cc1ccc(C(=O)N/N=C/c2ccc(-c3cccc(C(F)(F)F)c3)o2)cn1
- inhibition [1]: 6.91%
- inhibition [2]: 4.45%

SMILES: O=C(c1ccccc1)N1CCN(Cc2c[nH]c3ccccc23)CC1
- inhibition [1]: 8.59%
- inhibition [2]: -3.11%

SMILES: CCCCn1c(/N=C/c2ccc(N(C)C)cc2)nc2ccccc21
- inhibition [1]: -1.05%
- inhibition [2]: -4%

SMILES: Cn1nnnc1Sc1ncnc2scc(-c3ccccc3)c12
- inhibition [1]: -4.36%
- inhibition [2]: 2.99%

SMILES: CC1CCC(C(C)C)C(OC(=O)Cn2c(-c3ccc(Br)cc3)[n+](C)c3ccccc32)C1 (stereo unspecified)
- inhibition [1]: 3.76%
- inhibition [2]: 35.8% (active)

SMILES: Clc1ccc(SCc2cc(N3CCOCC3)nc(-c3ccccn3)n2)cc1
- inhibition [1]: -5.99%
- inhibition [2]: 1.33%

SMILES: Cc1cc(C(=O)Nc2ccncc2)c(C)o1
- inhibition [1]: 8.35%
- inhibition [2]: -9.44%

SMILES: CC(C)NC(=O)N(C)C[C@H]1Oc2ccc(NS(=O)(=O)c3ccc(Cl)cc3)cc2CC(=O)N([C@@H](C)CO)C[C@@H]1C
- inhibition [1]: 5.62%
- inhibition [2]: -1.86%

SMILES: Cc1cc(SCC(=O)N/N=C/c2ccc(O)cc2O)c(C)cc1Br
- inhibition [1]: 20.6%
- inhibition [2]: 23.2%

SMILES: COc1ccc2c(O)c(-c3c(C)cc(C)cc3C)c(=O)[nH]c2c1
- inhibition [1]: -14.3%
- inhibition [2]: -6.8%

SMILES: O=C(NNC(=O)c1cccnc1SCc1cccc([N+](=O)[O-])c1)c1ccccn1
- inhibition [1]: 34.4%
- inhibition [2]: 30.1% (active)

SMILES: CCOC1=C2CN(S(=O)(=O)c3ccc(C)cc3)[C@H](c3ccc(CC)cc3)C[C@@H]2N(S(=O)(=O)c2ccc(C)cc2)[C@H](c2ccccc2)C1
- inhibition [1]: 10.9%
- inhibition [2]: 35.4% (active)

SMILES: O=C(NC1CCCC1)C(c1ccncc1)N(Cc1ccccc1)C(=O)Cc1cccs1 (stereo unspecified)
- inhibition [1]: 2.62%
- inhibition [2]: -0.83%

SMILES: O=C(CC12CC3CC(CC(C3)C1)C2)Nc1nncs1
- inhibition [1]: 15.4%
- inhibition [2]: 19.6%

SMILES: Cc1noc(C)c1CN1C(=O)NC2(CCCCCCC2)C1=O
- inhibition [1]: 0.62%
- inhibition [2]: -10.4%

SMILES: O=C(N/N=C/c1c(O)ccc2ccccc12)c1ccc(Br)o1
- inhibition [1]: 57.3% (active)
- inhibition [2]: 43.2% (active)

SMILES: COc1cc(NC(=O)c2cc3ccccc3cc2OC)ccc1NC(=O)c1cccs1
- inhibition [1]: 4.37%
- inhibition [2]: -1%

SMILES: COc1ccc(N/N=C(/N=Nc2nc(C)cc(=O)[nH]2)c2ccccc2)cc1
- inhibition [1]: 46.6% (active)
- inhibition [2]: 30.7% (active)

SMILES: CC(C)C[C@H]1CNC(=S)N1C[C@H]1CCCN1C[C@H](Cc1ccc(O)cc1)N1C[C@H](CC(C)C)N(CC2CCCCCC2)C1=S
- inhibition [1]: 21.1%
- inhibition [2]: 16.3%

SMILES: Cc1cccc(NC(=O)c2cnn(C)c2)c1C
- inhibition [1]: -2.28%
- inhibition [2]: -8.45%

SMILES: O=C(NC(=S)NNC(=O)c1ccccc1O)c1ccc(F)cc1
- inhibition [1]: 19%
- inhibition [2]: 9.84%

SMILES: C/C(=N\NC(N)=S)C1C2C3CC4C5CC(C42)C1C53 (stereo unspecified)
- inhibition [1]: 28.5%
- inhibition [2]: 30% (active)

SMILES: CCOC(=O)CC/C(C)=N\N=C1\SC(CC(=O)O)C(=O)N1c1ccccc1 (stereo unspecified)
- inhibition [1]: 0.21%
- inhibition [2]: -4.68%

SMILES: COn1c(C)c(C(C)=O)c2c3nonc3ccc21
- inhibition [1]: 22.5%
- inhibition [2]: 33.5% (active)

SMILES: CC#CC[N+](C)(C)CCCCCCCCCC
- inhibition [1]: 4.4%
- inhibition [2]: 16.9%

SMILES: COc1ccc2nc(C(F)(F)Cl)c(C#N)c(N)c2c1
- inhibition [1]: 24%
- inhibition [2]: -0.89%

SMILES: COc1ccc(Nc2nc(-c3ccccc3)nc3ccccc23)cc1S(=O)(=O)N1CCOCC1
- inhibition [1]: 7.91%
- inhibition [2]: 1.3%

SMILES: FC(F)(F)c1cccc(NC(=S)N(CCCN2CCCC2)Cc2cccn2Cc2ccc(Cl)cc2)c1
- inhibition [1]: -14.5%
- inhibition [2]: 0.12%

SMILES: O=C(N/N=C\c1cc(Br)ccc1O)c1ccc(S(=O)(=O)N2CCCCC2)cc1
- inhibition [1]: 72.3% (active)
- inhibition [2]: 74.8% (active)

SMILES: CCOC(=O)CCCCC1C(CCCC(=O)OCC)C=NN1C (stereo unspecified)
- inhibition [1]: -16%
- inhibition [2]: -3.48%
